# Assay outcomes as filed in PubChem BioAssay.
# In the library only some 21% were active in any assay of this set; here they are far more common.
# IL1B secr inh: qHTS for Inhibitors of Inflammasome Signaling: IL-1-beta AlphaLISA Primary Screen. THP-1 LPS/ATP IL-1B secretion, AlphaLISA, 16 h; stronger effect = lower value. hit rate 4.7% among 360,000. activity change, % at 57.5 µM; in the data active = activity change below about -50%; inconclusive = mostly about -30% to -49%
#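 THP-1 cells pretreated 1 hr with compounds (up to 57.5 uM final), then stimulated with LPS (250 ng/mL final) plus ATP (1.25 mM final); secreted IL-1B measured by AlphaLISA after 16 hr, decreased signal indicating inhibition.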
# TDP1 cell noCPT: qHTS for Inhibitors of human tyrosyl-DNA phosphodiesterase 1 (TDP1): qHTS in cells in absence of CPT; DT40 Tdp1-/- hTDP1 cells, no CPT, ATP luminescence, 48 h; hit rate 15% among 420,000; AID 686978, 2013; Potency, µM (doses to about 46.2 µM), without a hit: at the highest dose activity change, negative = growth inhibition, most hits filed as inhibitors; note: potency is the fitted concentration of half-maximal effect; nearly all actives have a fitted effect of over 55% in size
#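 Readout: luminescence from CellTiter-Glo after 30 min in the dark at RT. Cells: DT40 Tdp1-/- with stable hTDP1, 400/well. Exposure: compounds alone, ≥48 hr, 37 °C.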
# RORg inh: qHTS for inhibitors of ROR gamma transcriptional activity; AID 2551, 2010; Potency, µM (highest dose often 53.6 µM), without a hit: top-dose activity change, negative = inhibition, most hits filed as inhibitors; Nuclear receptor ROR-gamma (Mus musculus), P51450; hit rate 5.4% among 310,000; Drosophila S2 Gal4-RORgamma UAS-luciferase reporter, 20 h; note: potency is the fitted concentration of half-maximal effect; nearly all actives have a fitted effect of over 60% in size
# Target sequence (P51450 whole entry, looked up, the tested form may be a part): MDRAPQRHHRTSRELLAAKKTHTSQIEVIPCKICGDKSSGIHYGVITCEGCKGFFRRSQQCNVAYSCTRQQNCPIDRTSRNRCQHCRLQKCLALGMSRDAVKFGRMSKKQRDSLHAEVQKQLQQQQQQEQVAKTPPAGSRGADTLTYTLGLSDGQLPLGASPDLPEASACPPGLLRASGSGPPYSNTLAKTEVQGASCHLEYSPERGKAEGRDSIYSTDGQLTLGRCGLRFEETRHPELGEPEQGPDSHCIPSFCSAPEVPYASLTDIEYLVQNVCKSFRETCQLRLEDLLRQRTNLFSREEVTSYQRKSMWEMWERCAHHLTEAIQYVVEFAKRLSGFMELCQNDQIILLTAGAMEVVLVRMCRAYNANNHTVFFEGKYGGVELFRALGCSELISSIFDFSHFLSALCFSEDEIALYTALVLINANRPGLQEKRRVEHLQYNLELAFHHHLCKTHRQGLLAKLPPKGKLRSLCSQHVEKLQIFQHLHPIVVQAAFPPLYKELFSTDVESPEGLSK
#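 Schneider cells (Drosophila), stable Gal4 DBD–ROR gamma + UAS-luc; 1 hr cmpd preincubation; Cu2+ induction 700 uM final; 20 hr ambient; luminescence.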
# DT40 TDP1 CPT: qHTS for Inhibitors of human tyrosyl-DNA phosphodiesterase 1 (TDP1): qHTS in cells in presence of CPT; AID 686979, 2013; chicken DT40 Tdp1-/-;hTDP1 cells + 20 nM CPT, ATP luminescence, 48 h; Potency, µM (highest dose often 46.2 µM), for inactives: top-dose activity change, negative = growth inhibition, usual class: inhibitors; hit rate 12% among 420,000; note: potency is the fitted concentration of half-maximal effect; nearly all actives have a fitted effect of over 55% in size
#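 Chicken DT40 Tdp1-/- cells stably complemented with human TDP1 were seeded at 400 cells/well in medium containing 20 nM camptothecin, exposed to pin-transferred compounds, and grown at 37 °C for at least 48 hr. Viability was read as ATP luminescence.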
# ELG1 repair inh: qHTS screen for small molecules that inhibit ELG1-dependent DNA repair in human embryonic kidney (HEK293T) cells expressing luciferase-tagged ELG1. HEK293T ELG1-luciferase reporter, luminescence, 16 h; DNA damage induced by 5-fluorouridine. Potency, µM (doses to about 46.1 µM), without a hit: at the top dose activity change, negative = inhibition, actives largely listed as inhibitors. hit rate 2.3% among 330,000. AID 504467, 2011; note: potency is the fitted concentration of half-maximal effect; nearly all actives have a fitted effect of over 55% in size
#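 Step one: seed 2,000 cells per well. Step two: pin-transfer compound or DMSO alongside 5-fluorouridine. Step three: incubate 16 hr, 37 °C, 5% CO2. Step four: add ONE-Glo, wait 30 min, read luminescence.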
# VP16 counter: VP16 counterscreen qHTS for inhibitors of ROR gamma transcriptional activity; Drosophila S2 Gal4-VP16 UAS-luciferase, luminescence, 20 h; Potency, µM (series often up to 53.6 µM), for the others: top-dose activity, negative = inhibition, hits mostly inhibitors; hit rate 3.5% among 310,000; AID 2546, 2010;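 note: Gal4-VP16 expression switched on by copper sulfate through the metallothionein promoter; potency is the fitted concentration of half-maximal effect; nearly all actives have a fitted effect of over 50% in size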
# Active calls of the source: *; i = inactive; ? = inconclusive; · = no result shown. Unless noted, calls come from the whole dose curve; as a rule, active = well fitted curve in the direction sought with a large enough effect; inconclusive = small, poorly fitted or top-dose-only effect, or another doubt; inactive = no such curve, though single readings can be large; an effect the other way counts as inactive or inconclusive. % is set by controls: 0 for no effect and ±100 for the full control effect.
SMILES,IL1B secr inh,TDP1 cell noCPT,RORg inh,DT40 TDP1 CPT,ELG1 repair inh,VP16 counter
CC1CCCCC12NC(=O)N(CC(=O)Nc1cccnc1)C2=O (centres undefined),23,-2%,·,0%,·,·
Cc1ccc(NNC(=O)CCc2ccccc2)c(C)c1,·,-3%,4%,-7%,?,16%
CN(C)c1ncc(C2=C(Cl)C(=O)C(N3CCCC3)=C(Cl)C2=O)s1,-104*,1.2µM*,·,0.92µM*,·,·
O=C(NCc1ccc(F)cc1)c1cc(C2CCCCN2C(=O)CCCc2ccccc2)on1 (centres undefined),?,23µM*,·,?,·,·
CSc1cccc(NC(N)=S)c1,-14,?,-41%,-24%,-2%,-1%
CCOc1ccc(NC(=S)N2CCC(C(=O)c3ccc(OC)cc3)CC2)cc1,-7,18µM*,·,16µM*,·,·
CCOC(=O)CN1C(c2ccccc2O)Nc2ccc(Br)cc2C1c1ccccc1 (centres undefined),17,?,-95%,-3%,3%,7.1µM*
COc1ccc(NS(=O)(=O)c2cccc(C(=O)NCC(c3ccco3)N3CCCCC3)c2)cc1 (centres undefined),-11,?,·,?,-19%,·
C/[N+]([O-])=C\c1cccc(OCCN2CCN(c3ncc(C(F)(F)F)cc3Cl)CC2)c1,-51*,?,?,-8%,-23%,-15%
COc1cc(=O)n2c(c1C(=O)N(C)Cc1nccs1)CCN(Cc1ccc(F)c(F)c1)CC2,·,-27%,·,?,·,·
COc1ccc(CN2CCCC(C(=O)Nc3cccc(-n4cccn4)c3)C2)cc1 (centres undefined),?,?,-8%,?,-23%,-3%
CCOC(=O)N1CCN(C(=O)c2cc(-c3ccc(F)cc3)[nH]c2C)CC1,-10,21µM*,?,?,-5%,-2%
Cc1ccc(-c2nnc(SCC(=O)N(C)C)nc2-c2ccc(C)cc2)cc1,0,23µM*,34%,?,?,-2%
Fc1ccccc1Sc1ccccc1CNC1=NCCN1,-20,13µM*,1%,21µM*,?,-11%
CCN1CCN(Cc2ccc(OC)c(OCc3ccccc3)c2)CC1,17,?,-9%,-19%,·,-4%
O=C(NC1CCCCC1)C(c1ccccc1)N(Cc1ccc2c(c1)OCO2)C(=O)c1cnsn1 (centres undefined),-61*,?,28%,21µM*,-13%,2%
CC(=O)Nc1cc(-c2ccc(N3CCN(C)CC3)cc2)cn2c(-c3ccc(S(C)(=O)=O)cc3)cnc12,-24,21µM*,·,15µM*,·,·
Cc1ccccc1S(=O)(=O)N1C[C@@H]2C(C(=O)C[C@@H]3C(=O)N(C)C(=O)[C@@H]32)[C@@H]1c1ccc(Cl)cc1 (some centres undefined),0,-23%,·,-13%,·,·
Cc1ccccc1C(=O)N1CCC(C(=O)Nc2ccc(S(=O)(=O)N3CCCCC3)cc2)CC1,i,12µM*,?,16µM*,15µM*,?
Cc1ccc(N2C(=O)N3[C@H](c4ccc(Br)cc4)[C@@H]4C(=O)N(C(C)(C)C)C(=O)[C@@H]4[C@]3(C)C2=O)cc1,-5,-7%,14%,?,-10%,-10%
COc1ccccc1C(C)Nc1nc(-c2cccnc2)nc2ccccc12 (centres undefined),?,23µM*,-4%,18µM*,-9%,0%
COC(=O)c1ccc(C(=O)NC2CCCc3c2cnn3-c2ccccc2F)nc1 (centres undefined),75,2.9µM*,12%,5.2µM*,?,5%
Cc1cc(NC(=O)CS(=O)(=O)c2cn(Cc3cccc(F)c3)c3ccccc23)no1,-55*,?,-3%,?,21µM*,-8%
Cc1ccccc1Nc1nnc(SCC(=O)c2c(N)n(C)c(=O)n(C)c2=O)s1,2,?,39%,-7%,-11%,4%
CCOc1ccc(CCNC(=O)COC(=O)c2cccc(N(C)C)c2)cc1OCC,-12,?,·,-47%,?,·
